# Screens (PubChem BioAssay)
# Wnt act: activators of Wnt/beta-catenin signaling; activation, % at 9.35 µM; actives 1.2% (n = 300,000); AID 743398; Wnt/beta-catenin reporter cell assay, activator, plate reader; in the data active means activation above about 30%, passing the limit was not always enough; inconclusive means no clear call, values can overlap the other calls;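 further: 0% = neutral control wells and 100% = positive control wells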
# esBAF inh: inhibitors of esBAF chromatin remodeling in mouse ES cells | AID 602393 | Bmi1-luciferase knock-in reporter, 24 h; 100% = twice the neutral-well signal | reporter increase, % at 12.5 µM | actives 2% (n = 350,000); in the data active means activation above about 40%; inconclusive means no clear call, values can overlap the other calls;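 further: 0% = median of the plate's neutral control wells and 100% = double that signal; a rise in the Bmi1 reporter signal indicates esBAF inhibition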
# MITF TRPM1 HTS: MITF TRPM1 promoter activation in melanoma cells; SK-MEL-5 TRPM1-promoter luciferase, 24 h; % of positive control, neutral wells = 0; actives 0.75% (n = 300,000); activation, % at 12.5 µM;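 active means mean activation of at least 80% with every replicate also reaching 80%; inconclusive means mean reaches 80% but some replicate falls short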;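 further: 0% = neutral control wells and 100% = parthenolide positive control wells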
# APOBEC3G inh: inhibitors of human APOBEC3G DNA deaminase; Q9HC16; recombinant A3G, ssDNA deamination FAM/TAMRA fluorescence; inhibition, % at 20 µM; actives 0.28% (n = 330,000);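 active means inhibition of at least 40% at 20 µM, with no more than 30% in the related APOBEC3A deaminase screen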;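 further: plate controls were DMSO wells with A3G for no effect and wells lacking A3G enzyme for full effect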
# Target sequence (Q9HC16 whole entry, looked up): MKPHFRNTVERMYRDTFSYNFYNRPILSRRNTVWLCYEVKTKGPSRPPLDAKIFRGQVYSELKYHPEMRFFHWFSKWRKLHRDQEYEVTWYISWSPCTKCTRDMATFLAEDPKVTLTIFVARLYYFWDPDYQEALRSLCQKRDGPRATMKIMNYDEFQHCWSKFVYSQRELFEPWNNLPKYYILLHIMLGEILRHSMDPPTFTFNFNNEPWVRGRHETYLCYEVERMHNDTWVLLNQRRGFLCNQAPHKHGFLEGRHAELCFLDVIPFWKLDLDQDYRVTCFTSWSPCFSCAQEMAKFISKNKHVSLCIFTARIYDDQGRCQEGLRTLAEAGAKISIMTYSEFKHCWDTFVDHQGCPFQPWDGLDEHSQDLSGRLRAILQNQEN
# PHOSPHO1 block: blocks human PHOSPHO1 phosphatase activity | Q8TCT1 | recombinant PHOSPHO1, absorbance phosphatase assay | inhibition, % at 13.3 µM | actives 1.1% (n = 290,000) | AID 1565; in the data active means inhibition above about 60%
# A3A deaminase: blocks human APOBEC3A ssDNA deamination; inhibition, % at 20 µM; P31941; recombinant A3A, FAM/TAMRA ssDNA deamination fluorescence; actives 0.41% (n = 330,000);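 active means at least 40% inhibition at 20 µM here, with at most 30% in a related deaminase screen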;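 further: plate controls were A3A with DMSO for no effect and wells lacking A3A enzyme for full effect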
# Target sequence (P31941 whole entry, looked up): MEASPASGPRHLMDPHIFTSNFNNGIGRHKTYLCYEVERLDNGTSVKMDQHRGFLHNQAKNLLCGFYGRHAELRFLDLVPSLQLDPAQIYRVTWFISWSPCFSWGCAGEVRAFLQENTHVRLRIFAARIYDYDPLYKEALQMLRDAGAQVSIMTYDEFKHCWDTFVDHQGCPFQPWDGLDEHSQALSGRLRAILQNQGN
# Starred values were filed as active, the others as inactive; ? = inconclusive; nt = no result shown. Hits are enriched below; roughly 3.6% of the tested compounds scored in any of these assays.
SMILES,Wnt act,esBAF inh,MITF TRPM1 HTS,APOBEC3G inh,PHOSPHO1 block,A3A deaminase
Cc1cc(C(=O)CN2C(=O)c3ccccc3S2(=O)=O)c(C)n1-c1ccccc1,-1.0,-82.3,-79.5,-1.3,-7.2,-2.4
Clc1cccc(-c2cc3nc4c(c(N5CCOCC5)n3n2)CCCC4)c1,nt,?,?,-1.9,-25.0,-0.5
CCOc1ccc2nc(NC(=O)CSc3ccc(Cl)cc3)sc2c1,5.3,nt,19.2,-3.2,0.3,2.0
C[C@@H]1CN([C@@H](C)CO)C(=O)c2cc(NC(=O)Nc3ccc(C(F)(F)F)cc3)ccc2O[C@H]1CN(C)C(=O)NC1CCCCC1,nt,-2.3,nt,nt,nt,nt
Cc1cccc(S(=O)(=O)N[C@H]2CC[C@@H](CCNC(=O)Nc3cc(F)ccc3F)O[C@H]2CO)c1,nt,9.4,nt,nt,nt,nt
CC(C)NC(=O)N1C[C@H]2[C@@H](c3ccccc31)[C@@H](CO)N2C(=O)C1CCCC1,nt,-4.3,nt,nt,nt,nt
COc1cccc(CC(=O)Nc2ccc3c(c2)OC2(CCCC2)O3)c1,2.8,42.2*,19.3,-6.0,nt,6.2
CCCc1ccc2oc(C(=O)NCCc3cnn(C)c3)c(C)c2c1,29.9,47.4*,67.9,-6.2,22.2,-0.4
O=C(NC(=S)Nc1ccc(O)cc1)C1CCCC1,21.9,2.3,25.0,-8.2,nt,-5.0
Cn1cnc(S(=O)(=O)N2CC[C@@H]3[C@@H](CO)Nc4ccc(-c5cccc(F)c5)cc4[C@@H]32)c1,nt,2.4,nt,nt,nt,nt
CNC(=S)NNC(=O)c1sccc1OCc1ccc(C)cc1,nt,nt,nt,-11.1,74.0*,-4.9
C/C(=N\Nc1nccnc1Cl)c1ccc(O)cc1,4.7,41.6*,nt,-7.2,35.7,-5.7
Cc1cccc(C(=O)Nc2scc(-c3ccc(Br)cc3)c2C(=O)O)c1,6.5,nt,nt,-5.8,nt,-2.8
CCC1Oc2ccccc2C(=O)N(CC(=O)c2ccc3c(c2)OCCO3)C1=O (stereo not given),-4.1,68.7*,52.0,-7.0,41.2,-4.6
CC(=O)NC[C@@H]1[C@@H](c2ccc(-c3ccccc3F)cc2)[C@@H](CO)N1C(C)=O,nt,-0.9,nt,nt,nt,nt
Nc1nc(-c2cc(-c3ccccc3)no2)cs1,46.4*,18.0,88.3*,-10.3,24.8,-3.8
Cc1ccc2c(c1C)NC(C(=O)O)C1CC=CC21 (stereo not given),-0.6,-5.4,-6.8,85.3,61.9*,95.7
CCOC(=O)c1c(-c2ccc(C)cc2)csc1NC(=S)NC(=O)c1ccccc1,-16.2,-2.9,nt,-6.4,-17.9,-6.6
Clc1ccc(-c2nc3n(n2)Cc2ccccc2-3)cc1,52.7*,7.5,nt,0.6,-11.6,1.0
CO[C@@H]1CN(C)C(=O)c2cc(NC(=O)Nc3ccccc3Cl)ccc2OC[C@@H](C)N(S(C)(=O)=O)C[C@H]1C,nt,3.1,nt,nt,nt,nt
Oc1ccc(/C=N/Nc2nc(-c3cccnc3)nc3ccccc23)c(O)c1,0.7,58.1*,15.7,-2.1,6.1,4.2
COc1cccc(/C=N/NC(=O)N/N=C/c2cccc(OC)c2O)c1O,-3.9,-1.3,nt,-2.7,8.5,-3.0
O=C(C[C@@H]1CC[C@@H](NC(=O)C2CCC2)[C@@H](CO)O1)NCC1CC1,nt,1.3,nt,nt,nt,nt
CC(C)C1CC(CCNCc2ccc(N(C)C)cc2)(c2ccccc2)CCO1 (stereo not given),-4.1,2.4,-71.9,-1.5,-6.4,-1.7
CCOc1c2ccc(C(=O)NCCc3cccs3)cc2nn1CC,31.9*,45.1*,62.9,-13.1,8.0,-4.6
SMILES,Wnt act,esBAF inh,MITF TRPM1 HTS,APOBEC3G inh,PHOSPHO1 block,A3A deaminase
N#CCC(=O)Nc1ccc(C(=O)OCC(=O)c2ccc3c(c2)OCCO3)cc1,27.1,67.9*,43.1,-3.2,26.5,-2.8
COc1ccc(OCc2cc(C(=O)N(C)CC3CCCCO3)no2)c(Cl)c1 (stereo not given),19.2,41.4*,44.5,-7.2,36.4,-0.1
O=C(Nc1ccccc1F)N[C@@H]1CC[C@@H](CCNS(=O)(=O)c2ccc(Cl)cc2)O[C@@H]1CO,nt,2.4,nt,nt,nt,nt
O=C(C[C@@H]1CC[C@H](NS(=O)(=O)c2ccccc2)[C@@H](CO)O1)NCc1ccc(Cl)c(Cl)c1,nt,5.2,nt,nt,nt,nt
CCOc1ccc2oc(C(=O)NNC(=O)c3ccccc3O)c(C)c2c1,-3.7,48.1*,4.9,-7.0,nt,2.6
Cc1ccc(/C=N\Nc2cn[nH]c(=O)c2Cl)cc1,-2.7,52.7*,34.4,-5.5,4.4,-0.3
COc1ccc2c(c1)Cc1sc(NC(C)=O)nc1-2,nt,41.0*,75.3,-5.2,17.4,-2.9
COC(=O)c1cc2c(s1)-c1ccc(OC)cc1CC2,67.0*,nt,54.1,-9.2,8.3,-3.4
O=C(C[C@H]1C[C@@H]2c3cc(NC(=O)CC4CC4)ccc3O[C@@H]2[C@@H](CO)O1)NCC1CC1,nt,2.7,nt,nt,nt,nt
c1ccc2c(c1)OCC(c1nn3c(Cn4nnc5ccccc54)nnc3s1)O2 (stereo not given),-1.7,21.5,-17.7,19.3,62.4*,2.2
C[C@H](CO)N1C[C@H](C)[C@H](CN(C)S(=O)(=O)c2ccc(Cl)cc2)Oc2ccc(NC(=O)Nc3ccc(F)cc3)cc2CC1=O,nt,1.0,nt,nt,nt,nt
Cc1ccc(S(=O)(=O)N2CCC(C(=O)C3C(=O)CCCC3=O)CC2)cc1,-0.9,nt,-3.3,-6.4,40.8,-2.9
COCCN(CCOC)C(=O)c1cc2sc3ccccc3c2s1,-5.0,18.2,32.5,-6.9,-6.8,-2.2
Cc1cc(-c2onc(C)c2C(N)=O)no1,38.0*,-0.4,-9.8,-7.3,40.9,-0.9
CSc1cccc(NC(=O)CNC(=O)c2ccc3c(c2)OCO3)c1,-1.9,10.3,7.1,-6.8,nt,-2.7
COc1ccccc1N1CCN(C(=O)CSc2ncccc2-c2nc3ccccc3[nH]2)CC1,nt,-23.4,-8.4,-1.6,97.6*,0.9
CC(C)CC#Cc1cnc2c(c1)C(=O)N([C@H](C)CO)C[C@@H](C)[C@@H](CN(C)C(=O)c1ccc(F)cc1)O2,nt,-1.9,nt,nt,nt,nt
CCCC(=O)Nc1ccc2c(c1)C(=O)N(C)C[C@H](OC)[C@@H](C)CN(CCC(F)(F)F)[C@H](C)CO2,nt,-12.4,nt,nt,nt,nt
CCCn1cnc2cc(NCc3cccc(OC)c3)ccc21,21.3,52.0*,65.6,-4.5,-13.6,-5.0
O=C(CSc1ncccc1-c1nc2ccccc2[nH]1)NC1CC1,nt,-16.1,4.3,-0.5,13.4,6.1
CCOC(=O)CSc1nnc(N)s1,nt,nt,5.8,-7.2,89.7*,3.6
CCN(CC)CCCN1CC(O)=C(c2nc3ccccc3s2)C1=N,nt,nt,-6.3,-2.3,5.9,-3.7
CC(=O)c1ccc(-c2csc(N3CCC(C(N)=O)CC3)n2)cc1,nt,nt,nt,-7.0,nt,-4.2
CCc1ccc(NC(=O)C2CCCCC2C(=O)O)cc1 (stereo not given),-8.7,nt,-6.3,-4.2,29.0,0.1
Cc1cc(C(=O)Nc2cccc3c2O[C@H](CN(C)CC2CCCCC2)[C@@H](C)CN([C@H](C)CO)C3=O)n(C)n1,nt,-4.7,nt,nt,nt,nt
